Sampled rows, rich in hits. Any-hit rate of the full collection: about 6.5%.
FMDV antiviral = High Throughput Screening for Foot and Mouth Disease Virus Antivirals. Potency, µM (series often up to 57.9 µM), without a hit: at the top dose activity change, negative = inhibition, most hits filed as inhibitors. actives 1.2% (n = 410,000). AID 1159524, 2015. FMDV antiviral cell-based qHTS; calls by dose curve; tested in HEK293T cells; further: read-out not given here; potency means the concentration at half of the fitted maximal effect; nearly all actives have a fitted effect of over 45% in size
LASV entry inh = qHTS for Inhibitors of binding or entry into cells for Lassa Virus | AID 540256, 2011 | Lassa virus pseudotype entry inhibition, cell reporter | actives 1.2% (n = 300,000) | Potency, µM (highest dose often 37.9 µM), for inactives: at the top dose activity change, negative = inhibition, most hits filed as inhibitors; calls by dose curve; tested in HEK293 cells; further: potency means the concentration at half of the fitted maximal effect; nearly all actives have a fitted effect of over 50% in size
Vaccinia Venus = qHTS for Stage-Specific Inhibitors of Vaccinia Orthopoxvirus: Venus Reporter Primary qHTS. actives 0.46% (n = 330,000). AID 720580, 2013. Potency, µM (doses to about 36.5 µM), without a hit: at the top dose activity change, negative = inhibition, hits mostly inhibitors. Vaccinia virus Venus reporter expression, fluorescence; calls by dose curve; tested in A549 cells; further: potency means the concentration at half of the fitted maximal effect; nearly all actives have a fitted effect of over 30% in size
Marburg entry inh = qHTS for inhibitors of binding or entry into cells for Marburg Virus; Marburg virus pseudotyped entry inhibition, cell reporter; Potency, µM (series often up to 37.8 µM), for the others: at the top dose activity change, negative = inhibition, actives largely listed as inhibitors; actives 1.8% (n = 300,000); AID 540276, 2011; calls by dose curve; tested in HEK293 cells; further: potency means the concentration at half of the fitted maximal effect
HCMV antiviral = qHTS Assay for inhibitors of the human cytomegalovirus (HCMV) | HFF cells, HCMV-luciferase reporter, 72 h; hits give low values | activity change, negative = inhibition, % at 57.5 µM | actives 4.5% (n = 410,000); in the data active means activity change below about -60%; inconclusive means no clear call, values can overlap the other calls; inactive means above about -39%
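Steps: HFFs plated, 16 h 37C; compounds added; HCMV-luciferase added to MOI 1 PFU/cell; 72 h 37C; OneGlo reagent, 5 min room temperature; luminescence read, normalized to controls.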
VACV mCherry inh = qHTS for Stage-Specific Inhibitors of Vaccinia Orthopoxvirus: mCherry Reporter Primary qHTS; Vaccinia virus mCherry reporter infection, fluorescence; Potency, µM (highest dose often 36.5 µM), inactives show at the top dose activity change, negative = inhibition, hits mostly inhibitors; actives 0.63% (n = 310,000); calls by dose curve; tested in A549 cells; further: potency means the concentration at half of the fitted maximal effect; nearly all actives have a fitted effect of over 35% in size
The depositor's hits bear a star; [ ] = remark or other dose. On the % scale 0 is the no-effect control and ±100 the full control effect.

Results for O=C(COC(=O)CC(c1ccccc1)c1ccccc1)NCc1ccc(Cl)cc1 ?
FMDV antiviral: 35.5µM*; LASV entry inh: inconclusive; Vaccinia Venus: -12.0%; Marburg entry inh: inconclusive; HCMV antiviral: 20.9; VACV mCherry inh: -6.1%

How did OC(CN1C2=NCCCN2c2ccccc21)c1ccc(Cl)cc1 (centres undefined) do in these assays?
FMDV antiviral: -21.7%; Vaccinia Venus: -2.2%; HCMV antiviral: -69.2*; VACV mCherry inh: inactive

How did Cc1ccc(NC(=O)c2ccc(F)c(S(=O)(=O)N3CCOCC3)c2)cc1F do in these assays?
FMDV antiviral: inconclusive; LASV entry inh: -53.7%[14.3 µM]; Vaccinia Venus: -24.7%; Marburg entry inh: -12.5%; HCMV antiviral: -68.6*; VACV mCherry inh: inconclusive

What do the screens show for `O=C(c1csnn1)N1CCC2(CC1)CCN(c1ccccc1)CC2`?
FMDV antiviral: -8.7%

How did Cc1ccc(-n2c(C)cc(/C=c3/sc4nc5ccccc5n4c3=O)c2C)cc1 do in these assays?
FMDV antiviral: 1µM*; LASV entry inh: inconclusive; Vaccinia Venus: 2.2%; Marburg entry inh: 0.282µM*

What do the screens show for `COC1=CC(=O)c2nc(Cl)ccc2C1=O`?
FMDV antiviral: 10µM*; Vaccinia Venus: inconclusive; HCMV antiviral: -100.6*; VACV mCherry inh: inconclusive

Results for O=C(NCCc1ccc(Cl)cc1)C(=O)NCC(c1ccco1)S(=O)(=O)c1ccc(Cl)cc1 (centres undefined) ?
FMDV antiviral: -38.1%; LASV entry inh: -20.2%[46.1 µM]; Vaccinia Venus: inconclusive; HCMV antiviral: -80.8*; VACV mCherry inh: inconclusive

How did Cc1cc(C(=O)Nc2cccc(-c3nc(CNC(=O)c4sc(C)nc4C)c(C)o3)c2)c(C)o1 do in these assays?
FMDV antiviral: -1.2%; Vaccinia Venus: -18.5%; VACV mCherry inh: inactive

What do the screens show for `Cc1ccc2nc(-c3ccc(NC(=O)COc4ccc(Cl)c(C)c4)cc3)sc2c1`?
FMDV antiviral: 51.1%; LASV entry inh: 10.9%[46.1 µM]; Vaccinia Venus: -3.4%; HCMV antiviral: 22.0; VACV mCherry inh: -5.9%

How did CCCCc1c(-c2ccccc2OC)ncn1CCc1ccccc1Cl do in these assays?
FMDV antiviral: 35.5µM*; Vaccinia Venus: -25.3%; HCMV antiviral: inconclusive; VACV mCherry inh: -7.5%

Results for C/C(=N\NC(=O)c1cccc(Br)c1)c1ccccn1 ?
FMDV antiviral: 26.6%; LASV entry inh: inconclusive; Vaccinia Venus: inconclusive; Marburg entry inh: 4.47µM*; HCMV antiviral: -102.6*; VACV mCherry inh: inconclusive

Results for O=C(Nc1ncccc1O)c1ccc2c(c1)OCCO2 ?
FMDV antiviral: 31.4%; LASV entry inh: inconclusive; Vaccinia Venus: -19.4%; Marburg entry inh: inconclusive; HCMV antiviral: 1.1; VACV mCherry inh: inconclusive

How did COc1ccccc1CNC(=O)COCc1cc(-c2ccc3c(c2)OCO3)on1 do in these assays?
FMDV antiviral: -13.9%; LASV entry inh: 7.3%[46.1 µM]; Vaccinia Venus: -12.4%; HCMV antiviral: 0.2; VACV mCherry inh: -12.5%

What do the screens show for `COc1cccc(C(=O)N2CCc3c([nH]c4ccccc34)C2c2ccc(SC)cc2)c1` (centres undefined)?
FMDV antiviral: -13.9%; LASV entry inh: inconclusive; Vaccinia Venus: -7.0%; HCMV antiviral: -63.8*; VACV mCherry inh: -15.7%

What do the screens show for `O=C(COc1cccc2ccccc12)N/N=C/c1ccccc1OCc1ccc(C(=O)O)cc1`?
FMDV antiviral: -18.7%; LASV entry inh: -20.6%[46.1 µM]; Vaccinia Venus: -6.2%; Marburg entry inh: inconclusive; HCMV antiviral: -38.4; VACV mCherry inh: -3.1%

Results for O=C(Nc1ccccc1C(=O)Nc1ccccc1C(=O)O)c1ccccc1 ?
FMDV antiviral: 0.0%; LASV entry inh: inconclusive; Vaccinia Venus: -10.9%; Marburg entry inh: inconclusive; HCMV antiviral: -60.2*; VACV mCherry inh: -18.9%

How did Cc1c(Cl)cccc1NS(=O)(=O)c1ccccc1 do in these assays?
FMDV antiviral: 16.3%; LASV entry inh: 20.7%; Vaccinia Venus: -15.7%; Marburg entry inh: 3.3%; HCMV antiviral: -9.8; VACV mCherry inh: -3.8%

Results for Cc1cccc(NC(=S)N2CCN(C(=O)c3ccco3)CC2)c1 ?
FMDV antiviral: 1.3%; LASV entry inh: -27.7%[46.1 µM]; Vaccinia Venus: 6.0%; Marburg entry inh: -14.2%[46.1 µM]; HCMV antiviral: -18.8; VACV mCherry inh: -18.2%

How did CCOC(=O)CCN1C(=O)[C@@H]2[C@H]3[C@H](O)[C@H](O)CC(=NNC(=O)OCc4ccc(OC)cc4)[C@@H]3CC[C@H]2C1=O do in these assays?
LASV entry inh: inconclusive; Marburg entry inh: 11.9%[14.2 µM]

How did Cc1ccc(C)n1-c1nn(S(=O)(=O)c2ccccc2)c2cccc(F)c12 do in these assays?
FMDV antiviral: -24.4%; LASV entry inh: -8.9%[46.1 µM]; Vaccinia Venus: 5.5%; Marburg entry inh: inconclusive; HCMV antiviral: -32.2; VACV mCherry inh: -10.0%

What do the screens show for `Cn1cc(S(=O)(=O)N2CCCCCC2)cc1C(=O)NCc1ccccc1Cl`?
FMDV antiviral: -10.9%; LASV entry inh: -17.2%[46.1 µM]; Vaccinia Venus: -11.9%; HCMV antiviral: 7.6; VACV mCherry inh: -15.6%

What do the screens show for `CN=c1sc(C(=O)Nc2ccccc2)c(C)n1C`?
FMDV antiviral: 22.7%; LASV entry inh: inconclusive; Vaccinia Venus: -4.3%; Marburg entry inh: inconclusive; HCMV antiviral: -6.8; VACV mCherry inh: -1.5%

Results for Cc1ccc(-c2cc(C(F)(F)F)n3nc(C(=O)N4CCN5CCCC5C4)cc3n2)cc1 (centres undefined) ?
FMDV antiviral: -1.9%; LASV entry inh: 1.0%[46.1 µM]; Vaccinia Venus: -23.8%; Marburg entry inh: inconclusive; HCMV antiviral: -23.8; VACV mCherry inh: -17.0%

Results for CNC(=O)C1CCN(C(=O)N2CC(C)Oc3ccc(Cl)cc32)CC1 (centres undefined) ?
FMDV antiviral: -2.0%; LASV entry inh: inconclusive; Vaccinia Venus: -6.1%; HCMV antiviral: 16.8; VACV mCherry inh: -13.4%

What do the screens show for `CC(C)OC(=O)c1cc2c(ccn2C)n1CC(=O)N(Cc1ccccc1)c1ccc(F)cc1`?
FMDV antiviral: 0.0%; LASV entry inh: 5.01µM*; Vaccinia Venus: -19.4%; Marburg entry inh: 5.17µM*; HCMV antiviral: 6.9; VACV mCherry inh: inconclusive

Results for CN(CCO)C[C@H](O)Cn1cnc2c1c(=O)n(C)c(=O)n2C (tested in a mixture with another compound) ?
Marburg entry inh: -16.8%

Results for COc1ccc(C(C(=O)NC2CCCCC2)N(C(=O)CCl)c2cccc(Cl)c2)cc1 (centres undefined) ?
FMDV antiviral: 25.1µM*; LASV entry inh: 3.55µM*; Vaccinia Venus: inconclusive; Marburg entry inh: inconclusive; HCMV antiviral: -99.0*; VACV mCherry inh: inconclusive

How did COc1cc(NC(=O)CN2C(=O)NC(c3ccccc3)(c3ccccc3)C2=O)cc(OC)c1 do in these assays?
FMDV antiviral: -14.4%; LASV entry inh: inconclusive; Vaccinia Venus: -19.6%; Marburg entry inh: -12.5%[46.1 µM]; HCMV antiviral: inconclusive; VACV mCherry inh: inactive

What do the screens show for `Cc1nc(N/N=C/c2ccc(O)cc2O)cc(N2CCOCC2)n1`?
FMDV antiviral: -8.8%; LASV entry inh: inconclusive; Vaccinia Venus: inconclusive; Marburg entry inh: 2.82µM*; HCMV antiviral: inconclusive; VACV mCherry inh: 1.12µM*
